Results filed as inconclusive are left out. Activity calls are given as the source filed them. The calls were made as follows: active = hit-call score of the fitted dose curve at least 0.9, where 1 is the maximum; inconclusive = response in the unintended direction; inactive = score below 0.9.
Read-out: sulfotransferase (SULT2A), SULT2A1 (gene 6822)
Assay: CLD_SULT2A_6hr: CellzDirect (CLD) Gene Expression Assay for sulfotransferase (SULT2A) at 6 hours (AID 2283669);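 also: hits raise transcript level above the DMSO vehicle baseline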
Protocol: CLD_6hr is a cell-based, multiplexed-readout assay that uses hepatocyte, a human liver primary cell, with measurements taken at 6 hours after chemical dosing in a 96-well plate.CLD_SULT2A_6hr is one of 16 assay component(s) measured or calculated from the CLD_6hr assay. It is designed to make measurements of mRNA induction, a form of inducible reporter, as detected with chemiluminescence signals by Quantitative Nuclease Protection Assay (qNPA) technology.Data from the assay component CLD_SULT2A_6hr was analyzed at the endpoint, CLD_SULT2A_6hr, in the positive analysis fitting direction relative to DMSO as the negative control and baseline of activity. Using a type of inducible reporter, gain-of-signal activity can be used to understand changes in the reporter gene as they relate to the gene SULT2A1. Furthermore, this assay endpoint can be referred to as a primary readout. To generalize the intended target to other relatable targets, this assay endpoint is annotated to the transferase intended target family, where subfamily is sulfotransferase.
Human hepatocyte cultures were treated daily for two consecutive days with fresh dosing solutions containing appropriate concentrations of the 320 ToxCast chemicals (chemical identities were blinded to CellzDirect and other ToxCast collaborators), vehicle control (0.2% DMSO), and positive control inducers as summarized in Table 1. Due to the large number of treatment groups and chemicals examined, the ToxCast chemicals were divided into two groups (spanning two independent cultures of hepatocytes from separate donor preparations (Hu778: ToxCast plates 1 and 2; Hu776: ToxCast plates 3 and 4). Each preparation of human hepatocyte cultures was treated with respective vehicle control, medium only control, set of six positive controls/reference chemicals for the five hepatic receptor pathways, and a subset of eight of the ToxCast chemicals (indoxacarb, pyrithiobac-sodium, norflurazon, cyhalofop-butyl, methomyl, thiram, acetochlor, and propiconazole). These replicate data, coupled with internal replicates designed within the blinded ToxCast chemical library, provided additional data to evaluate interindividual differences between hepatocyte preparations and their potential impact on chemical profiles.Cell morphology and integrity were evaluated using phase-contrast microscopy as an indicator of hepatocyte cell health (Tyson & Green, 1987). Cultures for each treatment group (i.e., media, vehicle [0.2% DMSO], positive control inducers [multiple concentrations], and the ToxCast chemicals [multiple concentrations]) were observed and cell morphology was assessed relative to vehicle control cultures at each harvest time point (0, 6, 24, or 48 h). […] Images were evaluated at the conclusion of the study to assess changes in cell integrity and account for the effects of chemical exposure on uncharacteristic changes in concentration-dependent gene expression profiles. The results from these determinations of apparent cytotoxicity were annotated (yes/no) alongside the corresponding qNPA data for reference.At the conclusion of each treatment period, hepatocyte cultures (96-well) were washed with 1 volume of HBSS, lysed by addition of 25 ul ArrayPlate lysis buffer (HTG, Tucson, AZ), and 70 ul/well of Denaturation Oil, denatured by incubation at 95C for 10 min, and frozen at approximately -70C until analysis by nuclease protection assay (qNPA) (Roberts et al., 2007). For qNPA analysis, cell lysates were thawed at 50C for approximately 30 min, qNPA probes were added, and samples were incubated at 95C for 10 min to begin the detection process by denaturing the target RNA, dissociating the duplexes and secondary structure hybridization. At the conclusion of the hybridization period, S1 nuclease reagent was added to each sample to digest all nonprotected nucleotides at 50C for 60-90 min. […]

| Compound | outcome | AC50 |
| --- | --- | --- |
| COP(=S)(OC)Oc1ccc(SC)c(C)c1 | inactive | – |
| CCOCN(C(=O)CCl)c1c(C)cccc1CC | inactive | – |
| COc1cc(OC)nc(NC(=O)NS(=O)(=O)c2cc(NC=O)ccc2C(=O)N(C)C)n1 | inactive | – |
| CCC(C)(NC(=O)c1cc(Cl)c(C)c(Cl)c1)C(=O)CCl (configuration not stated) | inactive | – |
| O=C(NC(=O)c1c(F)cccc1F)Nc1ccc(OC(F)(F)C(F)OC(F)(F)F)c(Cl)c1 (configuration not stated) | inactive | – |
| ClC1C(Cl)C(Cl)C(Cl)C(Cl)C1Cl (configuration not stated) | inactive | – |
| O=[N+]([O-])/N=C1\NCCN1Cc1ccc(Cl)nc1 | inactive | – |
| CC(C)(C)C(O)C(Oc1ccc(Cl)cc1)n1cncn1 (configuration not stated) | inactive | – |
| CC1(C)C(C=C(Cl)Cl)C1C(=O)OC(C#N)c1ccc(F)c(Oc2ccccc2)c1 (configuration not stated) | inactive | – |
| O=S1OCC2C(CO1)C1(Cl)C(Cl)=C(Cl)C2(Cl)C1(Cl)Cl (configuration not stated) | inactive | – |
| O=S(=O)(O)C(F)(F)C(F)(F)C(F)(F)C(F)(F)C(F)(F)C(F)(F)C(F)(F)C(F)(F)F | inactive | – |
| CC(C)(C)C(O)/C(=C\c1ccc(Cl)cc1Cl)n1cncn1 (configuration not stated) | inactive | – |
| CC(C)N(C(=O)COc1nnc(C(F)(F)F)s1)c1ccc(F)cc1 | inactive | – |
| COC(=O)c1ccccc1S(=O)(=O)NC(=O)N(C)c1nc(C)nc(OC)n1 | inactive | – |
| CCOC1Oc2ccc(OS(C)(=O)=O)cc2C1(C)C (configuration not stated) | inactive | – |
| CCCN(CCOc1c(Cl)cc(Cl)cc1Cl)C(=O)n1ccnc1 | inactive | – |
| COP(=S)(OC)Oc1ccc([N+](=O)[O-])cc1 | inactive | – |
| CNC(=O)/C=C(\C)OP(=O)(OC)OC | inactive | – |
| Cc1cc(C)nc(NC(=O)NS(=O)(=O)c2ccccc2C(=O)OC2COC2)n1 | inactive | – |

| Compound | outcome | AC50 |
| --- | --- | --- |
| CCc1ccc(C(=O)NN(C(=O)c2cc(C)cc(C)c2)C(C)(C)C)cc1 | inactive | – |
| CCC(C)Nc1c([N+](=O)[O-])cc(C(C)(C)C)cc1[N+](=O)[O-] (configuration not stated) | inactive | – |
| O=C(Nc1ccccc1)Nc1cnns1 | inactive | – |
| CNC(=O)Oc1ccccc1OC(C)C | inactive | – |
| N#CN | inactive | – |
| COC(=O)c1ccccc1CS(=O)(=O)NC(=O)Nc1nc(OC)cc(OC)n1 | inactive | – |
| CC[C@H](C)[C@H]1O[C@]2(C=C[C@@H]1C)C[C@@H]1C[C@@H](C/C=C(\C)[C@@H](O[C@H]3C[C@H](OC)[C@@H](O[C@H]4C[C@H](OC)[C@@H](O)[C@H](C)O4)[C@H](C)O3)[C@@H](C)/C=C/C=C3\CO[C@@H]4[C@H](O)C(C)=C[C@@H](C(=O)O1)[C@]34O)O2 (tested in a mixture with another compound) | inactive | – |
| N#Cc1c(Cl)c(Cl)c(Cl)c(C#N)c1Cl | – | 33.5 µM (active) |
| CN1CSC(=S)N(C)C1 | inactive | – |
| Cc1[nH]c(=O)n(C(C)(C)C)c(=O)c1Cl | inactive | – |
| C[C@H]1[C@H](c2ccc(Cl)cc2)SC(=O)N1C(=O)NC1CCCCC1 | inactive | – |
| Clc1ccccc1-c1nnc(-c2ccccc2Cl)nn1 | inactive | – |
| CCCN(CCC)c1c([N+](=O)[O-])cc(C(F)(F)F)cc1[N+](=O)[O-] | inactive | – |
| CC1(c2ccc(Oc3ccccc3)cc2)OC(=O)N(Nc2ccccc2)C1=O (configuration not stated) | inactive | – |
| O=C(O)CCCOc1ccc(Cl)cc1Cl | inactive | – |
| CCN(CC)C(=O)SCc1ccc(Cl)cc1 | inactive | – |
| CCOc1nc(NC)nc(NC(=O)NS(=O)(=O)c2ccccc2C(=O)OC)n1 | inactive | – |
| CNC(=O)Oc1cccc(N=CN(C)C)c1 | inactive | – |

Reference: PubChem BioAssay (EPA / NIEHS)
